Measured values reported in the supplement of paper PMC10849652.
The full data set covers some 8,800 targets. This sample favours those with a hit. About 0.5% of all pairs of compound and target were hits. Unmarked numbers belong to inactive results.

Experiments:
Assay in all cases: log2 fold change, soluble protein after heating vs DMSO (PISA); higher = thermal stabilisation; K562 lysate, 10 uM; active = over 0.2 and 3.5 SD of the protein, either way, in both replicates (recomputed)
alvocidib = compound: CN1CC[C@H](c2c(O)cc(O)c3c(=O)cc(-c4ccccc4Cl)oc23)[C@H](O)C1 [alvocidib]
In short: (§1)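 Dounce homogenisation of K562 pellets in PBS pH 7.4 with 1 mM MgCl2 produced a crude extract, used at 1 mg/mL protein. Exposure to 10 μM compound lasted 30 min, and aliquots were then heated for 3 min across 48°C-58°C, pooled and brought to 0.5% NP-40 at 4°C. The supernatant after 21,000xg for 90 min was quantified by TMTpro 16plex LC-MS/MS with channel sums equalised. Duplicate values are given as log-two fold change in thermal stability relative to solvent controls.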

Tubastatin A = compound: CN1CCc2c(c3ccccc3n2Cc2ccc(C(=O)NO)cc2)C1 [Tubastatin A]
In short: as §1

[1] = compound: CNC(=O)C1=CC=CC=C1NC2=NC(=NC=C2Cl)NC3=C(C=C(C=C3)N4CCOCC4)OC
In short: as §1

defactinib = compound: CNC(=O)c1ccc(Nc2ncc(C(F)(F)F)c(NCc3nccnc3N(C)S(C)(=O)=O)n2)cc1 [defactinib]
In short: as §1

[2] = compound: CNc1nc(-c2ccc3c(N)n[nH]c3c2)cc(N2C[C@@H](C(=O)NC3CCCCC3)CC[C@H]2C)n1
In short: as §1

encorafenib = compound: COC(=O)N[C@@H](C)CNc1nccc(-c2cn(C(C)C)nc2-c2cc(Cl)cc(NS(C)(=O)=O)c2F)n1 [encorafenib]
In short: as §1

[3] = compound: COC(=O)[C@H](CCSC)NC(=O)C1=C(C=C(C=C1)NC[C@H](CS)N)C2=CC=CC=C2
In short: as §1

alisertib = compound: COc1cc(Nc2ncc3c(n2)-c2ccc(Cl)cc2C(c2c(F)cccc2OC)=NC3)ccc1C(=O)O [alisertib]
In short: as §1

[4] = compound: COc1cc2nc(-c3cc(F)ccc3O)nc(N[C@@H]3CNC[C@H]3C(C)(C)O)c2cc1OC
In short: as §1

gefitinib = compound: COc1cc2ncnc(Nc3ccc(F)c(Cl)c3)c2cc1OCCCN1CCOCC1 [gefitinib]
In short: as §1

lapatinib = compound: CS(=O)(=O)CCNCc1ccc(-c2ccc3ncnc(Nc4ccc(OCc5cccc(F)c5)c(Cl)c4)c3c2)o1 [lapatinib]
In short: as §1

pictilisib = compound: CS(=O)(=O)N1CCN(Cc2cc3nc(-c4cccc5[nH]ncc45)nc(N4CCOCC4)c3s2)CC1 [pictilisib]
In short: as §1

crizotinib = compound: C[C@@H](Oc1cc(-c2cnn(C3CCNCC3)c2)cnc1N)c1c(Cl)ccc(F)c1Cl [crizotinib]
In short: as §1

[5] = compound: C[C@H](C1=CC=C(C=C1)C(=O)NC2=C3C=CNC3=NC=C2)N
In short: as §1

duvelisib = compound: C[C@H](Nc1ncnc2nc[nH]c12)c1cc2cccc(Cl)c2c(=O)n1-c1ccccc1 [duvelisib]
In short: as §1

gandotinib = compound: Cc1cc(Nc2cc(CN3CCOCC3)c3nc(C)c(Cc4ccc(Cl)cc4F)n3n2)n[nH]1 [gandotinib]
In short: as §1

tozasertib = compound: Cc1cc(Nc2cc(N3CCN(C)CC3)nc(Sc3ccc(NC(=O)C4CC4)cc3)n2)n[nH]1 [tozasertib]
In short: as §1

doramapimod = compound: Cc1ccc(-n2nc(C(C)(C)C)cc2NC(=O)Nc2ccc(OCCN3CCOCC3)c3ccccc23)cc1 [doramapimod]
In short: as §1

bafetinib = compound: Cc1ccc(NC(=O)c2ccc(CN3CC[C@H](N(C)C)C3)c(C(F)(F)F)c2)cc1Nc1nccc(-c2cncnc2)n1 [bafetinib]
In short: as §1

[6] = compound: Cc1cccc(CC(=O)N2CCc3c2ccc(-c2cn(C)c4ncnc(N)c24)c3F)n1
In short: as §1

UniProt P48426, sequence (P48426 whole entry, looked up): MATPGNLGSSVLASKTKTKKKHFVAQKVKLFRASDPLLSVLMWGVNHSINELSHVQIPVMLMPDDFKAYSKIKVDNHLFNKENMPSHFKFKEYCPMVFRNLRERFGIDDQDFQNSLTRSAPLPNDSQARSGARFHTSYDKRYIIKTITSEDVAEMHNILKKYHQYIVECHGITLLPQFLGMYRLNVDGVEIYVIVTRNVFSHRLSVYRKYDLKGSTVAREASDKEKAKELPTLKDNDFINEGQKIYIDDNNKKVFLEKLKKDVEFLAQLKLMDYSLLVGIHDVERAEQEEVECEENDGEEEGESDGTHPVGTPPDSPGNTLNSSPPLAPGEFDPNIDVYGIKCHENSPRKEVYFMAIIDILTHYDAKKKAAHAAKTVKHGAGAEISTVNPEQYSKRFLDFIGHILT
UniProt O00264, sequence (O00264 whole entry, looked up): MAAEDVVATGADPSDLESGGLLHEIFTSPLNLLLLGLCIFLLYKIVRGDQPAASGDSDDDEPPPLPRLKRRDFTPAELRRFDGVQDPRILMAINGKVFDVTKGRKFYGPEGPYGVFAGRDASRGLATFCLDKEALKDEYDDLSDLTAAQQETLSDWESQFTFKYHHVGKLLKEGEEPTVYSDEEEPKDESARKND
UniProt P50336, sequence (P50336 whole entry, looked up): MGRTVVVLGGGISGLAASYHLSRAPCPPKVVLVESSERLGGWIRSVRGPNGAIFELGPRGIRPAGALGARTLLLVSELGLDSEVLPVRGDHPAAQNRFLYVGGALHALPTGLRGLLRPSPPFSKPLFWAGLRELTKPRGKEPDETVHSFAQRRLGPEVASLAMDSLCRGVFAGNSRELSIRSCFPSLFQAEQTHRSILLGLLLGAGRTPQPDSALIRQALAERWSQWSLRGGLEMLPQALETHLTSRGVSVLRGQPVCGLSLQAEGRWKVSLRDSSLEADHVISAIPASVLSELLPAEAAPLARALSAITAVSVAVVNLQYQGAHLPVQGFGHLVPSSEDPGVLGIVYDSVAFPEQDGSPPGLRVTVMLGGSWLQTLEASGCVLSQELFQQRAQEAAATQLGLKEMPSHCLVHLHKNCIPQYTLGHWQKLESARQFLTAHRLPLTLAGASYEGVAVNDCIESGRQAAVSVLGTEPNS
UniProt O75334, sequence (O75334 whole entry, looked up): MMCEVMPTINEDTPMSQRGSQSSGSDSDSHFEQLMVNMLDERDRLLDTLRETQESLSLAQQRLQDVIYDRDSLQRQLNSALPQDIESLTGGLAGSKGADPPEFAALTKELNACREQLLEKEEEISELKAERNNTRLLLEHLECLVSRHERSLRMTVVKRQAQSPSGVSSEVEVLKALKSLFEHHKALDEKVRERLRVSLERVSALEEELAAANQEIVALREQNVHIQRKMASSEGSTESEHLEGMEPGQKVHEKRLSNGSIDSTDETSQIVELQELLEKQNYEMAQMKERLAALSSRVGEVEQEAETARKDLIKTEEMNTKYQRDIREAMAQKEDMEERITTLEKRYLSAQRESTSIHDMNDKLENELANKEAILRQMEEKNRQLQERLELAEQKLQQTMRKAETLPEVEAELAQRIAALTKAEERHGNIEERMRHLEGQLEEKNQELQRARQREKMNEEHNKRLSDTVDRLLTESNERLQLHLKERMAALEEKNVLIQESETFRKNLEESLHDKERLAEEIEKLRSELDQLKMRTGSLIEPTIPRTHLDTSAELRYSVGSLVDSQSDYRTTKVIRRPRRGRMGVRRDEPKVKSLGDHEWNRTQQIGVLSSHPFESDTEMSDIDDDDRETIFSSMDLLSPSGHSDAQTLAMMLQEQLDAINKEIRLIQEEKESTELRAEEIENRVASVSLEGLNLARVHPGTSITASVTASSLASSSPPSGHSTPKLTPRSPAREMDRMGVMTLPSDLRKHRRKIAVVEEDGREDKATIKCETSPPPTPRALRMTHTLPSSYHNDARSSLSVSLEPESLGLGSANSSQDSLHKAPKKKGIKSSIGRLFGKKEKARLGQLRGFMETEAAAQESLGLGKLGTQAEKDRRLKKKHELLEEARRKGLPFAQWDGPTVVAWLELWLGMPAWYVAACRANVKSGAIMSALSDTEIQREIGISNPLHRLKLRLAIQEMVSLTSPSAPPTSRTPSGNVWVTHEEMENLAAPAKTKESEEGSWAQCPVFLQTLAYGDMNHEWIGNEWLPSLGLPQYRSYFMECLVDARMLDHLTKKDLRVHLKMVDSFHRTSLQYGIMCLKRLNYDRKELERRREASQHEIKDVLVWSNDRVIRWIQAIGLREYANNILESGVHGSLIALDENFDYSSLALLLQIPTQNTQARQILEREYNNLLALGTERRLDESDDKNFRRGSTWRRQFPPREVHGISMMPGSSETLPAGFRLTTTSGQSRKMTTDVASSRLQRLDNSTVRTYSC
UniProt P14314, sequence (P14314 whole entry, looked up): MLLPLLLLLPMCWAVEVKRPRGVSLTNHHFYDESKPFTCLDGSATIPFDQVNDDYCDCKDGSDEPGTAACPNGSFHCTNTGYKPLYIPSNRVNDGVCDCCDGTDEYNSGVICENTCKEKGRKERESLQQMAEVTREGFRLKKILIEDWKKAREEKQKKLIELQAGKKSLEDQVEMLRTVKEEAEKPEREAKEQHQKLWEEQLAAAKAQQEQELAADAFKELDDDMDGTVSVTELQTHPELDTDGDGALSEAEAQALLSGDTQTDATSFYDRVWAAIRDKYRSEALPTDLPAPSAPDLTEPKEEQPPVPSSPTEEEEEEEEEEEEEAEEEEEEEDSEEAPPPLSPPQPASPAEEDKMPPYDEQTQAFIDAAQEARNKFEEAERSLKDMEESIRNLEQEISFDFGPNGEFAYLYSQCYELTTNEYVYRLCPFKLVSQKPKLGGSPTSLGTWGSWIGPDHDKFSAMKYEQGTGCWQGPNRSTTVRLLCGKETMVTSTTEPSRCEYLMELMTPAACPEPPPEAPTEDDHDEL
UniProt P46019, sequence (P46019 whole entry, looked up): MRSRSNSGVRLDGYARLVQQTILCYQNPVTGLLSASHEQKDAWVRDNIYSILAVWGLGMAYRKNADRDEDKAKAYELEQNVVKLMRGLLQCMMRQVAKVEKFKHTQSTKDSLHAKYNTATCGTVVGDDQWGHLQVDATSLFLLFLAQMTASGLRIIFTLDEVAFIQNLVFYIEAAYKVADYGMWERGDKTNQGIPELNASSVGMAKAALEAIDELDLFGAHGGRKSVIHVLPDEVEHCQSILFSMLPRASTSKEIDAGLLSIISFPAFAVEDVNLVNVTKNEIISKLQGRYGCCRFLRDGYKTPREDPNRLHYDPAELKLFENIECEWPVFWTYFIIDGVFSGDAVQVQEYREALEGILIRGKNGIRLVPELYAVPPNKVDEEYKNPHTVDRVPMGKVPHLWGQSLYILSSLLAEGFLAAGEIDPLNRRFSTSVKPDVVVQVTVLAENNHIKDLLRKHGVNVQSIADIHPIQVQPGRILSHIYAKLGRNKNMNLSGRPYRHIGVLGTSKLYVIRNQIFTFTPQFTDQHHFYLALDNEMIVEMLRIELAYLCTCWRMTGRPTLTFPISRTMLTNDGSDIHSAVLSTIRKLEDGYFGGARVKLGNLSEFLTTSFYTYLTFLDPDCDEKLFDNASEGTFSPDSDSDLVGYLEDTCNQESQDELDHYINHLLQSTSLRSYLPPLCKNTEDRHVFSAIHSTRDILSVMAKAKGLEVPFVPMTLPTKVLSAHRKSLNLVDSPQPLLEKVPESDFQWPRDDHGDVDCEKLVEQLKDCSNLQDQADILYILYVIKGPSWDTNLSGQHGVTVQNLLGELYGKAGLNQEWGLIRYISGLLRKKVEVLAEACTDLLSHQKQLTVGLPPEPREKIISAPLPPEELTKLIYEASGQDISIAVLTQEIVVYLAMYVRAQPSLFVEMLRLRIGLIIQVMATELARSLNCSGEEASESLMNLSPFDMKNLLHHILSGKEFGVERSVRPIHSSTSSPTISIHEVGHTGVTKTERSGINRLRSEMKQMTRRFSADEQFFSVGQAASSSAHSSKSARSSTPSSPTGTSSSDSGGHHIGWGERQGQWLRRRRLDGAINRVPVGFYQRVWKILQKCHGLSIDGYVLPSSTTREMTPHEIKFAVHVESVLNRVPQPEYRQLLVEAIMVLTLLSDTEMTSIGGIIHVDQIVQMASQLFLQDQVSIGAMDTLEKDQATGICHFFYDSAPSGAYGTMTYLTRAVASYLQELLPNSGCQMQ
UniProt Q8NA72, sequence (Q8NA72 whole entry, looked up): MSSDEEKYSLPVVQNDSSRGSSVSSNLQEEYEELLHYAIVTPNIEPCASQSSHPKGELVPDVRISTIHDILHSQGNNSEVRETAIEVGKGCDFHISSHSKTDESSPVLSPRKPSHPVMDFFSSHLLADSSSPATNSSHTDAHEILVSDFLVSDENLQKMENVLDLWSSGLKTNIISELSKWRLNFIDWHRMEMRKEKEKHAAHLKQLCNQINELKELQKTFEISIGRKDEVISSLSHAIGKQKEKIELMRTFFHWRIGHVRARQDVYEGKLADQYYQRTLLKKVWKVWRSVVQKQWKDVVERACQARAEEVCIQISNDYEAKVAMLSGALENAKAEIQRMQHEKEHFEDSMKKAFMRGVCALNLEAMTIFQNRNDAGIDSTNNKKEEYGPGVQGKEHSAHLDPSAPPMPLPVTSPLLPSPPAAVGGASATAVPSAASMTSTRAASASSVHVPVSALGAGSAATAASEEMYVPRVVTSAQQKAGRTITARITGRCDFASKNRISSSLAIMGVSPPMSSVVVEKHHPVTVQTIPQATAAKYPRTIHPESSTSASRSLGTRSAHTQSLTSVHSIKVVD
UniProt Q9BUL8, sequence (Q9BUL8 whole entry, looked up): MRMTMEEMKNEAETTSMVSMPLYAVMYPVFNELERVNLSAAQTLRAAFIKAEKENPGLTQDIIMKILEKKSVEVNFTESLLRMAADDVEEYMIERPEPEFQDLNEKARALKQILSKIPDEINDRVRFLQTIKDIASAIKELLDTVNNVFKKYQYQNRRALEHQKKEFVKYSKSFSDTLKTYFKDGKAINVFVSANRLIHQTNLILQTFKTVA

| Target | log2 fold change (alvocidib) | log2 fold change (Tubastatin A) | log2 fold change [1] | log2 fold change (defactinib) | log2 fold change [2] | log2 fold change (encorafenib) | log2 fold change [3] | log2 fold change (alisertib) | log2 fold change [4] | log2 fold change (gefitinib) | log2 fold change (lapatinib) | log2 fold change (pictilisib) | log2 fold change (crizotinib) | log2 fold change [5] | log2 fold change (duvelisib) | log2 fold change (gandotinib) | log2 fold change (tozasertib) | log2 fold change (doramapimod) | log2 fold change (bafetinib) | log2 fold change [6] |
| --- | --- | --- | --- | --- | --- | --- | --- | --- | --- | --- | --- | --- | --- | --- | --- | --- | --- | --- | --- | --- |
| POC5 (UniProt Q8NA72) | -0.048 | -0.046 | 0.054 | 0.154 | 0.06 | 0 | -0.048 | -0.018 | -0.009 | 0.042 | -0.133 | -0.12 | 0.02 | 0.022 | -0.041 | 0.107 | -0.086 | -0.023 | 0.051 | 0.031 |
| PIK3R2 (UniProt O00459) | 0.023 | -0.086 | 0.027 | 0.017 | -0.009 | 0.009 | -0.225 | 0.008 | 0.02 | -0.052 | -0.009 | 0.318 (active) | -0.018 | 0.009 | 0.322 (active) | 0.043 | 0.009 | 0.014 | -0.004 | -0.016 |
| PDCD6IP (UniProt Q8WUM4) | 0.05 | 0 | -0.002 | -0.021 | -0.042 | -0.1 | 0.143 | -0.039 | 0.013 | -0.001 | -0.006 | -0.032 | -0.103 | -0.106 | 0.004 | -0.012 | 0.033 | 0.034 | -0.053 | 0.012 |
| PLIN2 (UniProt Q99541) | -0.008 | -0.107 | -0.014 | 0.049 | 0.002 | 0.061 | -0.107 | 0.044 | -0.071 | 0.104 | -0.009 | -0.041 | -0.038 | 0.023 | 0.014 | -0.254 (active) | 0.096 | -0.003 | -0.067 | 0.011 |
| PDE4DIP isoform 4 (UniProt Q5VU43) | -0.038 | 0.004 | -0.003 | -0.018 | 0.036 | 0.006 | 0.004 | 0.023 | -0.007 | -0.059 | -0.003 | -0.076 | -0.048 | -0.069 | -0.017 | 0.116 | -0.005 | 0 | -0.073 | 0.05 |
| PPOX (UniProt P50336) | -0.004 | -0.124 | 0.257 | -0.03 | 0.107 | -0.017 | 0.076 | 0.005 | -0.035 | -0.043 | 0.379 (active) | 0.111 | -0.068 | -0.075 | 0.04 | 0.581 (active) | 0.003 | 0.206 | -0.028 | 0.11 |
| PRKCSH isoform 2 (UniProt P14314) | -0.124 | 0.002 | -0.078 | -0.011 | -0.05 | 0.039 | -0.013 | -0.079 | -0.042 | 0.092 | 0.132 | 0.072 | -0.016 | -0.622 (active) | 0.174 | 0.293 | 0.092 | 0.136 | 0.055 | 0.24 |
| PDCD10 (UniProt Q9BUL8) | -0.053 | -0.002 | 0.013 | 0.029 | -0.005 | -0.019 | 0.034 | 0.01 | 0.05 | -0.025 | -0.016 | -0.014 | -0.005 | -0.254 (active) | -0.007 | 0.112 | 0.023 | -0.013 | -0.033 | 0.031 |
| PIP4K2A (UniProt P48426) | 0.279 (active) | -0.048 | 0.006 | 0.065 | -0.035 | 0.141 | -0.071 | 0.01 | 0.005 | 0.037 | -0.04 | 0.032 | 0.019 | -0.089 | 0.05 | 0.109 | 0.014 | -0.035 | 0.301 (active) | 0.005 |
| PPFIA2 (UniProt O75334) | -0.107 | 0.021 | 0.022 | -0.011 | -0.026 | -0.082 | -0.029 | -0.007 | 0.012 | 0.057 | -0.014 | 0.031 | -0.212 | -0.244 (active) | 0.001 | 0.139 | -0.028 | 0.023 | 0.019 | 0.147 |
| PRKCSH (UniProt P14314) | 0.009 | 0.039 | -0.001 | -0.014 | -0.035 | -0.003 | -0.036 | -0.006 | 0.024 | 0.024 | -0.004 | -0.004 | 0.062 | 0.046 | 0.022 | -0.023 | 0.02 | -0.042 | 0.05 | -0.088 |
| PDCD6IP isoform 2 (UniProt Q8WUM4) | 0.033 | -0.088 | -0.005 | -0.022 | -0.02 | -0.01 | 0.188 | 0.014 | 0.003 | -0.003 | 0 | -0.015 | -0.015 | 0.071 | -0.009 | -0.09 | 0.024 | -0.008 | -0.006 | -0.019 |
| PHKA2 (UniProt P46019) | 0.064 | -0.084 | 0.265 (active) | -0.027 | 0.032 | -0.008 | 0.018 | -0.008 | 0.06 | -0.03 | -0.085 | -0.042 | 0.048 | 0.022 | -0.01 | -0.035 | -0.015 | 0.013 | -0.109 | -0.012 |
| PCYT1B (UniProt Q9Y5K3) | -0.007 | -0.023 | 0.033 | 0.01 | 0.086 | 0.047 | -0.025 | 0.033 | -0.02 | 0.033 | 0.008 | 0.004 | 0.025 | -0.044 | -0.007 | 0.193 | 0.008 | -0.003 | -0.127 | 0.239 (active) |
| PRKCB isoform 2 (UniProt P05771) | -0.004 | 0.054 | -0.029 | -0.019 | 0.03 | 0.057 | -0.203 | 0.039 | 0.148 | 0.008 | -0.001 | 0.003 | 0.036 | -0.012 | 0.033 | -0.122 | 0.035 | 0.009 | -0.01 | 0.021 |
| PGRMC1 (UniProt O00264) | -0.026 | 0.01 | -0.022 | 0.02 | -0.014 | 0.006 | -0.258 (active) | 0.006 | 0.006 | 0.03 | 0.001 | -0.023 | 0.057 | -0.011 | -0.024 | 0.047 | 0.035 | -0.052 | 0.004 | 0.018 |
